Assay outcomes from PubChem BioAssay.
An excerpt weighted towards active compounds, which were near 17% of everything screened.
TDP1 cell CPT – DT40-hTDP1 cell growth loss with CPT | chicken DT40 Tdp1-/-;hTDP1 cells + 20 nM CPT, ATP luminescence, 48 h | Potency, µM (titrated, usually from 46.2 µM), inactives show top-dose activity change, negative = growth inhibition, actives largely listed as inhibitors | 420,000 compounds, 12% hits | AID 686979; also: % is scaled to controls: 0 for no effect and ±100 for the full control effect; nearly all actives have a fitted effect of over 55% in size
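Chicken DT40 Tdp1-/- cells stably complemented with human TDP1 were seeded at 400 cells/well in medium containing 20 nM camptothecin, exposed to pin-transferred compounds, and grown at 37 °C for at least 48 hr. Viability was read as ATP luminescence.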
HT1080 IDH1KD tx – kills HT-1080 cells with IDH1 knockdown. HT-1080 IDH1 knockdown viability, ATP luminescence, 48 h. Potency, µM (doses to about 46.1 µM), for inactives: top-dose activity, negative = toxicity, hits mostly cytotoxic. 360,000 compounds, 2% hits. AID 686971;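 also: 0% = DMSO wells and -100% = cell-free medium wells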
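IDH1KD HT-1080 cells, 750/well, RPMI + 5% FBS; compound pinned after 2 h settling; 48 h, 37 °C; CellTiter-Glo luminescence; % activity normalised to DMSO and no-cell wells; curves fitted, classed by r2 and efficacy.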
HepG2 tox – counter-screen for TGF-b inhibitors: cytotoxicity in HepG2 cells | HepG2 CAGA-GFP viability, ATP luminescence, 18 h | Potency, µM (highest dose often 46.1 µM), for the others: at the top dose activity change, negative = cytotoxicity, actives largely listed as cytotoxic | 410,000 compounds, 0.76% hits | AID 588856
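CellTiter-Glo luminescence gave cytotoxicity after 18 hours at 37 degrees C. The cells were HepG2 CAGA-GFP in 1% FBS DMEM, stimulated with 500 pg/mL TGF-beta after compound addition. %Activity was normalised to no-cell wells (complete cell-killing) and DMSO (no toxicity), and curves were fitted and classified.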
DT40 TDP1 no CPT – qHTS for Inhibitors of human tyrosyl-DNA phosphodiesterase 1 (TDP1): qHTS in cells in absence of CPT; DT40 Tdp1-/- hTDP1 cells, no CPT, ATP luminescence, 48 h; Potency, µM (titrated, usually from 46.2 µM), inactives show at the top dose activity change, negative = growth inhibition, actives largely listed as inhibitors; 420,000 compounds, 15% hits; AID 686978, 2013; also: % is scaled to controls: 0 for no effect and ±100 for the full control effect; nearly all actives have a fitted effect of over 55% in size
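DT40 Tdp1-/-;hTDP1 cells, no CPT (DMSO vehicle only), 400 cells/well; compounds pin-transferred; ≥48 hr, 37 °C; CellTiter-Glo 30 min RT dark, luminescence read.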
TGFb SMAD3 inh – inhibitors of TGF-b signaling; HepG2 CAGA-GFP TGF-b/SMAD3 reporter, GFP fluorescence, 18 h; TGF-beta stimulated, 500 pg/mL final; Potency, µM (top dose mostly 46.1 µM), for the others: at the highest dose activity, negative = inhibition, most hits filed as inhibitors; 410,000 compounds, 1.2% hits; also: % is scaled to controls: 0 for no effect and ±100 for the full control effect; nearly all actives have a fitted effect of over 65% in size
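Inhibition of TGF-beta-driven CAGA-GFP reporter expression in HEPG2 cells is measured by cellular GFP fluorescence after 18 h stimulation with 500 pg/mL recombinant TGF-beta in 1% FBS medium at 37 degrees C.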
HT1080NT lethal – kills 2HG-producing HT-1080-NT fibrosarcoma cells | HT-1080-NT fibrosarcoma viability, CellTiter-Glo ATP luminescence, 48 h | Potency, µM (doses to about 46.1 µM), without a hit: at the highest dose activity, negative = less viability, actives largely listed as cytotoxic | 360,000 compounds, 1.6% hits | AID 686970;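 also: NT is the 2HG producing partner of a matched IDH1 knockdown line; 0% = DMSO-treated cells and -100% = media-only wells without cells; nearly all actives have a fitted effect of over 55% in size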
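Read-out is CellTiter-Glo luminescence after 10 minutes at room temperature, following 48 hours' compound treatment of HT-1080-NT cells (750 cells/well, RPMI, 5% FBS, 37 degrees C).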
* marks the source's active call; other numbers are inactive results; ? = inconclusive; . = not tested or not shown; [ ] = remark or other dose. Calls follow the shape of the dose curve; as a rule, active = well fitted curve in the direction sought with a large enough effect; inconclusive = small, poorly fitted or top-dose-only effect, or another doubt; inactive = no such curve, though single readings can be large; an effect the other way counts as inactive or inconclusive. Potency is read from the fitted curve at half-maximal effect.

SMILES | TDP1 cell CPT | HT1080 IDH1KD tx | HepG2 tox | DT40 TDP1 no CPT | TGFb SMAD3 inh | HT1080NT lethal
CCCCC[C@H](O)/C=C/[C@@H]1[C@H]2C/C(=C/CCCC(=O)O)C[C@H]2C[C@H]1O | -25% | . | . | -13% | . | .
CCSc1nc(-c2ccccc2F)nc2c1Cc1c(CO)cnc(C)c1O2 | -14% | . | 12% | -25% | -25% | .
O=C(c1cscn1)N1CCOc2ccc(CN3CCC(Oc4cccnc4)CC3)cc2C1 | ? | . | . | 0.29µM* | . | .
Nc1[nH]c(C(=O)c2ccccc2)c(-c2ccc(Br)cc2)c1C(=O)NCCc1c[nH]c2ccccc12 | ? | -19% | . | 18µM* | . | -10%
CC1=NN(C(C#N)c2cccc([N+](=O)[O-])c2)C(C)(C)C1 (stereo not drawn) | -10% | 4% | 0% | -24% | 5% | 3%
Cc1nn(C)c(C)c1S(=O)(=O)NCCc1ccc(Cl)cc1 | 18% | 13% | -2% | -10% | 4% | 10%
Cc1ccc(-c2n[nH]c(=S)n2/N=C/c2c(C)nn(-c3ccccc3)c2C)cc1 | ? | -1% | 8% | 16µM* | -23% | -4%
Cc1ccc2c(c1)/C(=C/c1ccccc1)C(=O)N2 | -12% | ? | -28% | ? | ? | -26%
O=C(CCS(=O)(=O)c1ccccc1)N(Cc1cccnc1)c1nc2ccc(F)cc2s1 | 3.3µM* | . | -21% | 5.8µM* | ? | .
O=C(NC(=S)NC12CC3CC(CC(C3)C1)C2)c1ccc(F)cc1 | ? | -29% | -23% | 23µM* | -2% | -22%
COc1cc2cnc(-c3ccccc3)c(-c3ccc(C(F)(F)F)cc3)c2cc1OC | ? | 7% | -35% | ? | 11µM* | 1%
Cc1ccc(Nc2nc(-c3c(C)nc4ncccn34)cs2)cc1 | 0.018µM* | ? | -19% | 0.0065µM* | ? | 0.18µM*
NC(=O)CC(NC(=O)c1ccccc1)c1ccc(N2CCc3ccccc3C2)c([N+](=O)[O-])c1 (stereo not drawn) | ? | 0% | 4% | ? | 5% | -3%
O=C(COC(=O)c1ccccc1NC(=O)c1ccco1)NC1CCS(=O)(=O)C1 (stereo not drawn) | 11% | 17% | 9% | -24% | -5% | 0%
COc1ccc(-c2nc(NC(=O)c3ccc(OCC(=O)N4CCOCC4)c(OC)c3)sc2C)cc1 | 23µM* | -14% | 2% | 18µM* | 1% | -6%
CCCCOc1ccc(C(=O)NNC(=O)C2C3CCC(C3)C2C(=O)O)cc1 (stereo not drawn) | ? | -16% | -6% | -28% | -4% | 0%
CC(C)(C)C(=O)CC1(O)C(=O)N(Cc2ccccc2)c2ccccc21 (stereo not drawn) | 0% | -1% | 1% | -14% | 2% | 1%
COC(=O)/C=C/c1ccc(C(=O)NCC(=O)N[C@@H](CCC(=O)OC)C(=O)N[C@@H](CC(C)C)C(N)=O)cc1 | -8% | . | . | 2% | . | .
Cc1ccc(CNc2ncnc3c2c(-c2ccccc2)cn3-c2ccccc2)cc1 | ? | . | -10% | -88% | 7% | .
O=C(NC1CCN(Cc2ccccc2)CC1)c1ccccc1OCc1ccccc1 | ? | -2% | -55% | 7.3µM* | -31% | 9%
CCN(Cc1ccccc1)c1ccc(/C=N/N=C(N)N)cc1 | 10µM* | ? | -81% | 13µM* | ? | 18µM*
CC1CCCCC12NC(=O)N(CC(=O)NCCc1ccccc1)C2=O (stereo not drawn) | -7% | 1% | 6% | 1% | 25% | 9%
CCN(CC(=O)Nc1ccccc1OC)C(=O)c1cc(S(=O)(=O)N2CCCCCC2)ccc1OC | 16µM* | 9% | -4% | 12µM* | ? | 14%
C=CCNc1nc(-c2c(C)nc3ncccn23)cs1 | -17% | 5% | -15% | -23% | 9% | 17%
Cc1cc(C)cc(OC(=O)c2cc(-c3ccc4c(c3)OCCO4)on2)c1 | -5% | . | -1% | -9% | -11% | .
SMILES | TDP1 cell CPT | HT1080 IDH1KD tx | HepG2 tox | DT40 TDP1 no CPT | TGFb SMAD3 inh | HT1080NT lethal
Cc1ccc(-n2nc(C)c3c(C)c(CCC(=O)NCCCOC(C)C)c(C)nc32)cc1 | 23µM* | -2% | 1% | ? | -8% | -5%
OC1(c2ccc(Br)cc2)CCN(Cc2cccc(Br)c2)CC1 | 21µM* | 0% | 11µM* | ? | ? | 2%
COc1cc(-c2c(OC)cccc2OC)cc2c1OCCN(C(=O)CCC(=O)c1ccc(F)cc1)C2 | -90%[9.04 µM] | . | . | -7% | . | .
CCc1nc2ccc(C(=O)NCCc3ccc(OC)cc3OC)cc2nc1CC | 26µM* | . | -96% | 18µM* | ? | .
COc1ccc(C2CC(c3ccc(C(F)(F)F)cc3)=NN2c2ccc(S(N)(=O)=O)cc2)cc1 (stereo not drawn) | 18µM* | ? | -103% | ? | ? | ?
Cc1ccc(NC(=O)C2COc3ccccc3O2)cc1 (stereo not drawn) | -8% | 4% | -2% | -21% | 4% | 0%
COc1ccc(NC(=O)CN(C)C(=O)CN2C(=O)c3ccc([N+](=O)[O-])cc3C2=O)cc1 | 4% | 7% | -26% | 9% | -14% | 10%
COc1cc2sc3ccc(C#CC4(O)CCCCC4)cc3c(=O)c2cc1OC | ? | ? | -14% | 16µM* | -5% | -23%
COc1ccc(C=NNc2nc3ccccc3s2)cc1 | -1% | -14% | -27% | ? | -2% | -16%
CCCC(=O)O[C@]1(C(=O)COC(=O)CC)CC[C@H]2[C@@H]3CCC4=CC(=O)CC[C@]4(C)[C@H]3[C@@H](O)C[C@@]21C | -21% | . | . | -28% | . | .
O=C(c1ccoc1)N1CCN(c2cc(-c3cccnc3)nc3cc(-c4cccc(Cl)c4)nn23)CC1 | 18µM* | -3% | -33% | 7.3µM* | ? | -3%
